Hits are enriched below; roughly 9.9% of the tested compounds scored in any of these assays.
Tau fluor counter: counter-screen for tau fibril formation inhibitors | Potency, µM (top dose mostly 57.7 µM), without a hit: at the highest dose activity change, negative = decrease | tau K18 P301L Alexa594 fluorescence, heparin fibrillization | 280,000 compounds, 0.93% hits | AID 1463; note: nearly all actives have a fitted effect of over 55% in size
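Human tau K18 P301L (15 uM unlabeled, 0.24 uM Alexa 594-labeled) in 100 mM sodium acetate pH 7 with 20 uM heparin, 6 hr at 37 C. ThT 30 uM added, 1 hr ambient; Alexa 594 FP and total fluorescence read at 555/632 nm.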
ALDH1A1 inh: ALDH1A1 (human) enzyme inhibition; P00352; Purified ALDH1A1, NADH fluorescence, propionaldehyde substrate; Potency, µM (highest dose often 75.3 µM), for inactives: at the highest dose activity, negative = inhibition, usual class: inhibitors; 220,000 compounds, 7.3% hits; AID 1030; active = well fitted inhibition curve with a large enough effect, not every such curve was filed as active; inconclusive = small, poorly fitted or top-dose-only effect, or another doubt; inactive = no such curve, though single readings can be large or run the other way;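 note: plate controls were no enzyme wells and a reference inhibitor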
Target sequence (P00352 whole entry, looked up): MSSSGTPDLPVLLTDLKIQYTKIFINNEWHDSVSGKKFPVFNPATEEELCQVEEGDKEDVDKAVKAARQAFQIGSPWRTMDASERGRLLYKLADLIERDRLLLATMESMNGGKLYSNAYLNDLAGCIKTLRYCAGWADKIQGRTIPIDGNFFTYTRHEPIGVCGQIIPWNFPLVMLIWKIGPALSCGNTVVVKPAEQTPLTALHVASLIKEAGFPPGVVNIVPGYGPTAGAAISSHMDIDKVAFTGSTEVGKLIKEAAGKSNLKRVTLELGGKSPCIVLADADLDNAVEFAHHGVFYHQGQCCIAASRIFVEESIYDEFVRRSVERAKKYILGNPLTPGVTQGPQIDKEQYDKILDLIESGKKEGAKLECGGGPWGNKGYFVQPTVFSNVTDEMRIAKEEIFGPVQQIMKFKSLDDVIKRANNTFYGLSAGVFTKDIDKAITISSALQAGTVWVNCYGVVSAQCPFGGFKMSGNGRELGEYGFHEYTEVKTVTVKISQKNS
Tau fibril FP: inhibitors of human tau fibril formation; 280,000 compounds, 0.39% hits; AID 1468; K18 P301L tau heparin fibrillization, Alexa594 FP, 6 h; Potency, µM (series often up to 57.7 µM), inactives show top-dose activity, negative = inhibition, actives largely listed as inhibitors; note: nearly all actives have a fitted effect of over 55% in size
Target sequence (P10636 561-689 P618L limits assumed): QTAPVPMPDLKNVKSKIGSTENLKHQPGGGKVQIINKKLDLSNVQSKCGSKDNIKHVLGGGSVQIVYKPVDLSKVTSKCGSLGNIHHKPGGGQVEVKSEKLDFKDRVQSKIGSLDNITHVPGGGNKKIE
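Quantitative HTS format: compounds meet 15 uM recombinant K18 P301L tau and Alexa 594-tau tracer in 100 mM sodium acetate pH 7; 20 uM heparin triggers fibrillization at 37 C over 6 hr; FP gives the signal.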
Tau fibril ThT: inhibitors of human tau fibril formation, thioflavin T binding | P10636 | recombinant tau K18 P301L (four-repeat tau fragment), heparin-induced fibrillization, ThT fluorescence | Potency, µM (doses to about 57.4 µM), for the others: at the highest dose activity, negative = inhibition, usual class: inhibitors | 270,000 compounds, 2.1% hits; note: nearly all actives have a fitted effect of over 55% in size
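Heparin-induced (20 uM) aggregation of recombinant human K18 P301L tau, 15 uM unlabeled with 0.24 uM labeled, pH 7 acetate buffer, 6 hr at 37 C with compound. Fibrils quantified by 30 uM ThT fluorescence after 1 hr ambient incubation.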
KDM4E inh: inhibitors of human JMJD2E histone demethylase | Potency, µM (series often up to 57.1 µM), for inactives: top-dose activity change, negative = inhibition, usual class: inhibitors | JMJD2E catalytic domain, FDH-coupled NADH fluorescence (FDH is formaldehyde dehydrogenase) | 230,000 compounds, 1.6% hits; active = well fitted inhibition curve with a large enough effect, not every such curve was filed as active; inconclusive = small, poorly fitted or top-dose-only effect, or another doubt; inactive = no such curve, though single readings can be large or run the other way;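 note: 0% = wells with enzyme and -100% = buffer wells without enzyme; nearly all actives have a fitted effect of over 50% in size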
HPGD block: HPGD (human) dehydrogenase inhibition. P15428. purified HPGD, NADH fluorescence kinetic, PGE2 substrate. Potency, µM, without a hit: at the highest dose activity change, negative = inhibition, usual class: inhibitors. 150,000 compounds, 4.3% hits; active = well fitted inhibition curve with a large enough effect, not every such curve was filed as active; inconclusive = small, poorly fitted or top-dose-only effect, or another doubt; inactive = no such curve, though single readings can be large or run the other way
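20 nM HPGD preincubated 15 min at room temperature with compound in 50 mM Tris-HCl pH 8, 0.01% Tween 20. Started with 1 mM NAD+ and 30 uM prostaglandin E2; NADH fluorescence (360/450 nm) read 5 times over 30-s intervals, last minus first.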
The depositor's hits bear a star; ? = inconclusive; · = no result given; [ ] = remark or other dose. Unless noted, calls come from the whole dose curve; as a rule, active = well fitted curve in the direction sought with a large enough effect; inconclusive = small, poorly fitted or top-dose-only effect, or another doubt; inactive = no such curve, though single readings can be large; an effect the other way counts as inactive or inconclusive. Unless noted, % is set by controls: 0 for no effect and ±100 for the full control effect; potency is the fitted concentration of half-maximal effect.

SMILES	Tau fluor counter	ALDH1A1 inh	Tau fibril FP	Tau fibril ThT	KDM4E inh	HPGD block
FC(F)Oc1ccc(NC(=S)NNc2ccnc3cc(Cl)ccc23)cc1	?	8.9µM*	2%	?	17%	·
COc1cc(NC(=O)Nc2ccccc2)c(OC)cc1NC(=O)CN1CCCCC1	28µM*[quencher]	-9%	?	?	1%	-18%
O=C(Nc1cccc(-c2csc(Nc3cccc(C(F)(F)F)c3)n2)c1)c1cc([N+](=O)[O-])cc(C(F)(F)F)c1	2.5µM*[quencher]	·	6%	?	0%	·
CN(Cc1ccccc1)C(=O)COC(=O)c1cc(NS(=O)(=O)c2cccs2)ccc1O	-30%	9%	3%	-11%	?	·
CSc1sc(C)cc1/C=N/O	-20%	-5%	-1%	-13%	13%	16µM*
O=C(OCc1nc2ccccc2s1)c1ccc(Br)s1	-21%	-4%	-3%	?	5%	16µM*
O=C(Nc1ccc(S(=O)(=O)Nc2ncccn2)cc1)c1nn(Cc2ccccc2)c(=O)c2ccccc12	-13%	·	9%	-11%	?	·
CCc1ccc(-n2c(C)cc(/C=N/NC(=O)c3ccncc3)c2C)cc1	-13%	7.9µM*	9%	-14%	4%	·
COc1cc(C2Nn3c(nnc3-c3ccccc3OC)S2)ccc1O (stereo not given)	-8%	24µM*	-8%	-8%	-20%	?
COc1ccc(C2OC3C(CO)OC(n4cnc5c(=O)[nH]c(N)nc54)C3O2)cc1 (stereo not given)	-4%	2%	0%	-6%	5%	16µM*
N#C/C(=N\Nc1ccccc1Cl)C(=O)c1ccccc1	-22%	-67%	?	20µM*	6%	28µM*
O=C(Nc1ccc2nc(SCCOc3ccccc3)sc2c1)c1cccs1	?	·	?	2%	·	·
Cn1c(=O)[nH]c(=O)c2c1nc(N1CCCCCC1)n2Cc1cccc2ccccc12	7%	?	0%	-11%	3%	-18%
CCOc1ccc(NC(=O)Cn2c(=O)c(CNc3ccc(OC)cc3)cc3ccc(OC)cc32)cc1	20µM*[quencher]	·	?	?	·	·
Cc1ccc(C)c(Cn2cnc3c(cnn3C(C)(C)C)c2=O)c1	-11%	?	-6%	-10%	6%	22µM*
Cc1ccccc1NCc1cccn1-c1nnc(N2CCC(C)CC2)s1	-25%	·	12%	-15%	·	·
COCc1n[nH]c(=S)n1-c1ccccc1	-11%	1%	4%	-4%	1%	-3%
CC1CCN(C(=O)C2CCN(C(=O)c3cc4sccc4n3Cc3ccc(F)cc3)CC2)CC1	-6%	14µM*	6%	?	-1%	-3%
Nc1cc(N2CCOCC2)c(Cl)cc1[N+](=O)[O-]	5%	4%	4%	?	10%	·
CC(=O)N1CCC(=NNC(=O)CSc2cc(C)c(Br)cc2C)CC1	-5%	?	0%	-4%	0%	25µM*
CC(C)Cc1cc(C(=O)Nc2ccc(F)cc2F)no1	5%	?	-10%	9%	0%	-17%
CC(C)(C#CCN1CCCCC1)OCCOC(c1ccccc1)c1ccccc1	6%	-14%	3%	4%	-4%	-3%
Cc1cc(C)c2cc(C)c(SCC(=O)NCc3ccco3)nc2c1	-13%	14µM*	9%	-20%	-9%	·
Cc1nn(CC(=O)NC2CCCCC2)c(=O)c2cc3cc(F)ccc3n12	-5%	·	-6%	2%	·	·
COc1cc2c3c(c1)C1(C(=O)N3C(C)(C)C=C2C)C(C#N)=C(N)Oc2cc(O)ccc21 (stereo not given)	?	3%	-8%	0%	?	-17%
SMILES	Tau fluor counter	ALDH1A1 inh	Tau fibril FP	Tau fibril ThT	KDM4E inh	HPGD block
CCOC(=O)N1CCN(S(=O)(=O)c2ccc(C(=O)Nc3ccc4c(c3)C(=O)NC4=O)cc2)CC1	1%	?	5%	7%	?	?
Cc1nc2c(c3c1[nH]c1ccccc13)C(O)CC(C)(C)C2 (stereo not given)	8%	?	3%	5%	?	?
C=CCn1c(Cc2c[nH]c3ccccc23)n[nH]c1=S	8%	8.9µM*	-8%	5%	-4%	-23%
CC1(C)CC(=O)C(=CN2CCOCC2)C(=O)C1	-24%	10µM*	?	16µM*	-3%	·
NC(=O)c1nc(-c2ccc(F)c(F)c2)nc2c1[nH]c(=O)n2-c1cccc(Cl)c1	-4%	·	?	9%	·	·
COc1cc2c(cc1OC)C(COc1ccc(F)cc1)N(C(=O)c1cccc(F)c1)CC2 (stereo not given)	-20%	·	0%	-15%	·	·
CCN=c1scc(-c2ccco2)n1/N=C/c1ccc(OC)c(O)c1	16µM*[quencher]	?	?	10µM*	0%	-11%
CC(=O)Nc1cccc(Oc2ccc3c(c2)C(=O)N(CCC(=O)O)C3=O)c1	-7%	2%	-8%	-1%	8%	25µM*
O=C(c1ccccn1)N1CCN(S(=O)(=O)c2ccccc2)CC1	1%	-1%	1%	4%	5%	·
S=c1[nH]nc(CSCc2ccccc2Cl)n1-c1ccccc1	-10%	4.5µM*	2%	-12%	-5%	?
Cc1c(/C(O)=C2\C(=O)C(=O)N(CCN(C)C)C2c2cccnc2)cnn1-c1ccccc1 (stereo not given)	-6%	?	6%	-13%	-8%	-18%
C=CCn1c(O)c(N=Nc2ccccc2C)c2ccccc21	-15%	2.8µM*	-17%	?	-19%	·
O=C(NCc1ccccc1)C1=C[C@@H](c2ccc(Br)cc2)C[C@@H](OCCCCO)O1	-17%	25µM*	-3%	?	-16%	·
O=C(O)CN(CC(=O)O)Cc1cc2c(-c3ccccc3C(=O)O)c3cc(CN(CC(=O)O)CC(=O)O)c(=O)cc-3oc2cc1O	-7%	-11%	22µM*	?	4µM*	?
CC(C)C(=O)NC(=S)/C=C1/N(C)c2ccccc2C1(C)C	?	8.9µM*	10%	?	-28%	·
CN(C)c1ccc(N=c2sc3ccccc3n2C)cc1	?	2µM*	0%	?	-12%	-28%
CCOC(=O)C1=C(c2ccccc2)OC(N)=C(C#N)C1c1ccc(Cl)s1 (stereo not given)	?	1.8µM*	-4%	?	?	-12%
CCCN(C(=O)c1cn(C)c(=O)c2cc(OC)c(OC)cc12)c1ccc(CC)cc1	-5%	·	0%	-11%	·	·
Cc1nc2ccc(N=NN(C)C)cc2[nH]1	?	·	?	10µM*	?	·
COC(=O)c1c(NC(=O)C2c3ccccc3Oc3ccccc32)sc2c1CCC(C)C2 (stereo not given)	-2%	·	-5%	-6%	·	·
Cc1cccc(NC(=O)CSc2nncn2C)c1	-29%	·	?	-17%	·	·
Cc1oc(-c2ccccc2)cc1C(=O)NC1CCN(Cc2ccccc2)CC1	-14%	-3%	6%	-9%	2%	·
CN1/C(=C/C(=S)NC(=O)C2CCC2)C(C)(C)c2ccccc21	-7%	?	8%	?	1%	·
COc1ccc2nc(Nc3nc(C)c(C(C)=O)s3)sc2c1	?	?	7%	?	?	?

Assay outcomes from PubChem.
